# Compounds without any hit were thinned out: in the full panel of roughly 83,000, 20% have a hit.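 48-hour exposure, single concentration, 96-well plates; percent growth endpoint where 0 means no net growth. Active: below 10.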 A number with no mark means an inactive call. The source made the active and inactive calls.
# What was measured:
# Assay in all cases: NCI-60 one-dose screen, 48 h (100 = growth as untreated, 0 = no growth, -100 = all killed)
# Conditions in all cases: 10 µM unless noted
# DU-145 prostate = system: DU-145 prostate
# K-562 leukemia = system: K-562 leukemia
# MALME-3M melanoma = system: MALME-3M melanoma
# MDA-MB-231 breast = system: MDA-MB-231 breast
# RXF 393 renal = system: RXF 393 renal
# SF-268 CNS = system: SF-268 CNS
# SF-295 CNS = system: SF-295 CNS
# SF-539 CNS = system: SF-539 CNS
# UACC-257 melanoma = system: UACC-257 melanoma
# M14 melanoma = system: M14 melanoma
# HCT-15 colon = system: HCT-15 colon
# HT29 colon = system: HT29 colon
# SNB-75 CNS = system: SNB-75 CNS
# SNB-19 CNS = system: SNB-19 CNS
# U251 CNS = system: U251 CNS
# PC-3 prostate = system: PC-3 prostate
# SK-MEL-5 melanoma = system: SK-MEL-5 melanoma
# LOX IMVI melanoma = system: LOX IMVI melanoma
# SK-MEL-28 melanoma = system: SK-MEL-28 melanoma
# UACC-62 melanoma = system: UACC-62 melanoma
SMILES,growth (DU-145 prostate),growth (K-562 leukemia),growth (MALME-3M melanoma),growth (MDA-MB-231 breast),growth (RXF 393 renal),growth (SF-268 CNS),growth (SF-295 CNS),growth (SF-539 CNS),growth (UACC-257 melanoma),growth (M14 melanoma),growth (HCT-15 colon),growth (HT29 colon),growth (SNB-75 CNS),growth (SNB-19 CNS),growth (U251 CNS),growth (PC-3 prostate),growth (SK-MEL-5 melanoma),growth (LOX IMVI melanoma),growth (SK-MEL-28 melanoma),growth (UACC-62 melanoma)
COc1ccc2c(c1)c(-c1nc(-c3c[nH]c4ncccc34)cs1)cn2CCN,59.7%,41.5%,81.6%,53.7%,59.9%,80.1%,95.3%,68.8%,98.2%,67.5%,43.7%,55.9%,56.6%,79.4%,66.7%,42.8%,72.9%,66%,100%,–
COc1ccc(-n2c(/C=C/c3ccc(O)c(OC)c3)cc(/C=C/c3ccc(O)c(OC)c3)nc2=O)cc1,68.9%,11.8%,85%,43.8%,45.4%,41.4%,82.3%,39%,82.2%,40.4%,59%,-59.1% (active),54.5%,69.9%,32.4%,53.7%,–,13%,58.5%,68.1%
CC(=O)OC(C)COc1ccc(-c2ccccc2)cc1 (configuration not stated),101%,97.9%,118%,103%,104%,96.1%,97.5%,101%,74.3%,92.1%,107%,86%,89.6%,103%,76.4%,86.1%,99.8%,110%,104%,–
Cn1c2c(Cl)c(Cl)ccc2c2c(C#N)c[nH]c(=O)c21,109%,106%,140%,98.5%,97.2%,99%,97.8%,84.6%,98.1%,105%,99%,99.5%,91.9%,97.3%,101%,74.3%,–,91.9%,114%,93.4%
CC(C)C[C@@H](NC(=O)[C@@H](Cc1ccccc1)NC(=O)c1cnccn1)B1O[C@H]2[C@H](O)[C@@H](C(=O)NCCCC[C@@H]3NC(=O)[C@@H](Cc4ccccc4)NC(=O)[C@H](CC(=O)O)NC(=O)CNC(=O)[C@H](CCCN=C(N)N)NC3=O)O[C@@H](CN)[C@H]2O1,-8.32% (active),2.76% (active),-20.6% (active),-9.73% (active),-85.9% (active),-37.1% (active),-73.5% (active),-31.9% (active),-28% (active),-0.783% (active),-54% (active),-73.4% (active),-65.4% (active),-10.1% (active),-58.6% (active),-34.3% (active),–,-86.1% (active),-30.1% (active),-36.7% (active)
COc1cc(/C=C/c2cc(/C=C/c3ccc(O)c(OC)c3)n(-c3ccc(Cl)cc3)c(=O)n2)ccc1O,91.7%,72.6%,100%,60.3%,90.7%,76.1%,97.3%,78.1%,97%,88.3%,85.4%,-5.09% (active),69.7%,91%,75.5%,77.3%,–,61.6%,81.6%,80.6%
Cc1cc(N(CCCNc2ccnc3cc(Cl)ccc23)Cc2ccco2)nc(Cl)n1,71.6%,9.75% (active),74%,61.7%,71.1%,72.7%,42.3%,54.3%,59.9%,46.4%,48.5%,22.1%,66%,75.1%,60.7%,49%,-8.23% (active),42.2%,77.7%,–
Cn1c(=O)c2c(nc(N3CCCC3)n2C)n(C)c1=O,105%,99.2%,103%,98.9%,104%,97.3%,102%,101%,93.2%,92.3%,103%,94.5%,89.9%,106%,87.5%,91.2%,102%,96.5%,104%,–
